Source: ChEMBL document CHEMBL1157539, “Thousands of chemical starting points for antimalarial lead identification” (Nature, 2010)

These molecules were tested on HepG2 (assay: GSK_TCMDC: Percent inhibition of human HepG2 cell line. Test compounds present at 10uM.).
Format: functional

Row | SMILES | Inhibition [%]
1 | Cl.O=C(Nc1ccc(Cl)cc1)Nc1cccc(-c2cc(CNCCc3ccccc3)oc2-c2ccncc2)c1 | 40
2 | COC(=O)c1cc(C(=O)CN(Cc2ccccc2)C(C)C)ccc1O.Cl | 7
3 | CC(C)CNCc1cccc(-c2cccc(CN(CCCN3CCN(C)CC3)C(=O)Nc3ccccc3)c2)c1.O=C(O)C(F)(F)F | 25
4 | O=C(Nc1ccc(Cl)c(Cl)c1)Nc1ccc2c(c1)CCNCC2.O=C(O)C(F)(F)F | 13
5 | O=C(Cc1c[nH]cn1)Nc1ccc(-c2ccc(-c3nc4cc(C(F)(F)F)ccc4[nH]3)s2)cc1 | 48
6 | COc1ccc2nccc(NC(=O)N3CCC(NCc4cc5ccccc5[nH]4)CC3)c2n1.O=C(O)C(=O)O | 27
7 | Nc1oc2c(CN3CCCCCC3)c(O)ccc2c(=O)c1-c1nc2ccccc2s1 | 12
8 | CN(CCN)Cc1cccc(-c2cccc(-c3nc4cc(C(F)(F)F)ccc4[nH]3)c2)c1.O=C(O)C(F)(F)F | 22
9 | COc1ccc(Cl)cc1-c1nc(C(=O)NCCN2CCCCC2)c(C(C)C)s1.O=C(O)C(F)(F)F | 14
10 | NCc1cccc(-c2ccccc2CNC2CCN(Cc3ccccc3)CC2)c1.O=C(O)C(F)(F)F | 0
11 | CCCc1cc(NCC)nc(Nc2ccc(F)cc2)n1 | 16
12 | NC1CCN(c2nc(NCCCc3ccc(O)cc3)nc(NCc3ccccc3-c3ccccc3)n2)CC1.O=C(O)C(F)(F)F | 11
